According to PubChem BioAssay AID602373 (National Center for Advancing Translational Sciences (NCATS), 2012):
Results filed as inconclusive are left out. Entries that show only a call come without a potency. The source made the active and inactive calls. Calls come from the whole dose curve; as a rule, active = well fitted inhibition curve with a large enough effect; inconclusive = small, poorly fitted or top-dose-only effect; inactive = no such curve, though single readings can be large or run the other way.

Assay: qHTS Assay for Inhibitors of Bacillus subtilis Sfp phosphopantetheinyl transferase (PPTase): Hepg2 Assay
Settings: HepG2 cytotoxicity counter-screen; series mostly up to 46.1 µM
Text: The covalent attachment of a phosphopantetheinyl (4'-PP) arm to a variety of synthases and other proteins is a key posttranslational protein modification. The 4'-PP is installed on the proteins post-translationally from coenzyme A (CoA) on a conserved serine residue by action of phosphopantetheinyl transferase (PPTase) enzymes. Phosphopantetheinylation is essential for synthase activity, and removal of the PPTase gene precludes natural product synthesis in microorganisms, or in the case of fatty acid biosynthesis, renders the organism unviable. PPTase enzymes belong to a distinct structural superfamily. Within bacteria, these enzymes are grouped into two classes based upon primary structure, the AcpS-Type and Sfp-Type PPTases.
Sfp-type PPTases, corresponding to an activator of surfactin production in Bacillus subtilis, are responsible for modifying type I polyketide and nonribosomal peptide synthases of prokaryotes. Sfp-type PPTases are responsible for the activation of a variety of pathogen-associated virulence factors. Among these compounds are toxins such as mycolactone from Mycobacterium ulcerans, siderophores such as vibriobactin from Vibrio cholerae or mycobactin from Mycobacterium tuberculosis, as well as the mycolic acids which form the waxy cell wall of Mycobacteria. The biosyntheses of these natural products are considered attractive targets for drug design.
In search of small molecule Sfp-PPTase inhibitors, a fluorescence quenching assay was developed for detection of Bacillus subtilis Sfp-PPTase enzymatic activity in a miniaturized high-throughput format. The consensus ybbr acceptor peptide […] was N-terminally labeled with Black Hole Quencher-2 (BHQ-2) and used in combination with rhodamine-labeled coenzyme A as a co-substrate.
Phosphopantetheinyl transfer is a process essential to cellular viability and maintenance in all forms of life. Cell-permeable and stable compounds acting as PPTase inhibitors are anticipated to be growth inhibitory agents. This assay sought to assess the toxicity of test compounds in the HepG2 hepatocarcinoma cells; a human cell line whose use additionally determines the toxicity of test article metabolites.
NIH Chemical Genomics Center [NCGC]
NIH Molecular Libraries Probe Centers Network [MLPCN]
Assay Submitter (PI): Michale Burkart, University of California, San Diego
Test compounds' toxicity was assessed by measuring cellular ATP content using a luciferase-coupled ATP quantitation assay (CellTiter-Glo; Promega, Madison, WI). In this assay, luminescent signal is proportional to amount of ATP, and thus to the number of metabolically competent cells. Briefly, Hepg2 cell suspension (5 uL, 4 x 10^5 cells/mL) was dispensed into 1,536-well tissue-culture treated white/solid bottom assay plates (Greiner Bio-One North America, Monroe, NC) using a Flying Reagent Dispenser (Aurora Discovery, Carlsbad, CA). Cells were incubated at 37 deg C for 6 hr to allow for cell attachment, followed by addition of compounds via pin tool (Kalypsys, San Diego, CA). After compound addition, plates were incubated for 48 hr at 37 deg C. At the end of the incubation period, CellTiter-Glo reagent (5 uL) was added, plates were incubated at room temperature in the dark for 30 min, and the luminescence intensity of each well was determined using a ViewLux plate reader (PerkinElmer, Shelton, CT). The positive control was 92 uM and 41 uM of tetra-N-Octylammonium bromide, and the negative control was DMSO.

Row | SMILES | Potency
1 | Cc1cc(C)nc(NC(=S)N2CCN(c3ccsc3)CC2)c1 | inactive
2 | Cc1ccnc(NC(=S)NC2CN(c3cccc(C(F)(F)F)c3)C2)c1 | 25 µM (active)
3 | COc1cccc(NC(=S)N2CCN(c3ccc(Cl)c(Cl)c3)CC2)n1 | inactive
4 | FC(F)(F)c1cccc(N2CCN(C(=S)Nc3nccc4ccccc34)CC2)c1 | inactive
5 | Cc1cc(C)nc(NC(=S)N2CCN(c3ccc4cn(C)nc4c3)CC2)c1 | inactive
6 | COc1cccc(NC(=S)N2CCN(c3cccc(C(F)(F)F)c3)CC2)n1 | 28.1 µM (active)
7 | Cc1cc(C)nc(Nc2nnc(N3CCN(c4cccc(C(F)(F)F)c4)CC3)s2)c1 | inactive
8 | COc1cccc(NC(=S)N2CCN(c3ccc(Cl)cc3Cl)CC2)n1 | inactive
9 | Cc1cc(C)nc(NC(=S)N2CCN(c3ccncc3)CC2)c1 | inactive
10 | Cc1cc(C)nc(NC(=S)N2CCN(c3nc4ccccc4s3)CC2)c1 | inactive
11 | Cc1cc(NC(=S)N2CCN(c3cccc(C(F)(F)F)c3)CC2)nc2ccccc12 | inactive
12 | Cc1cc(C)nc(NC(=S)N2CCN(c3cccc(S(C)(=O)=O)c3)CC2)c1 | inactive
13 | Cc1ccnc(NC(=O)N2CCN(c3cccc(C(F)(F)F)c3)CC2)c1 | 6.28 µM (active)
14 | Cc1cc(C)nc(NC(=S)N2CCN(c3ccc4nncn4c3)CC2)c1 | inactive
15 | Cc1cc(C)nc(NC(=S)N2CCN(c3ccc4nonc4c3)CC2)c1 | inactive
16 | Cc1cc(C)nc(NC(=S)N2CCN(c3ccc4c(c3)OCO4)CC2)c1 | inactive
17 | COc1cccc(NC(=S)N2CCN(c3ccccc3C(F)(F)F)CC2)n1 | inactive
18 | Cc1cc(C)nc(NC(=S)N2CCN(c3ccc(NS(C)(=O)=O)nn3)CC2)c1 | inactive
19 | COc1ccnc(NC(=S)N2CCN(c3ncc(C(F)(F)F)cc3Cl)CC2)c1 | inactive

Row | SMILES | Potency
20 | COc1ccnc(NC(=S)N2CCN(c3cccc(Cl)c3Cl)CC2)c1 | inactive
21 | COc1ccnc(NC(=S)N2CCN(c3ccc(Cl)cc3Cl)CC2)c1 | inactive
22 | CC(=O)c1ccc(N2CCN(C(=S)Nc3cc(C)ccn3)CC2)cc1 | inactive
23 | COc1cccc(NC(=S)N2CCN(c3cccc(C(F)(F)F)n3)CC2)n1 | inactive
24 | Cc1cc(C)nc(NC(=S)N2CCN(Cc3c(F)cccc3Cl)CC2)c1 | inactive
25 | Cc1ccnc(NC(=S)N2CCCN(c3cccc(C(F)(F)F)c3)CC2)c1 | 25 µM (active)
26 | Cc1cc(C)nc(NC(=C(C#N)C#N)N2CCN(c3cccc(C(F)(F)F)c3)CC2)c1 | inactive
27 | Cc1ccnc(NC(=S)NCCN(C)c2cccc(C(F)(F)F)c2)c1 | inactive
28 | Cc1cc(C)nc(NC(=S)N2CCN(c3nsc4ccccc34)CC2)c1 | inactive
29 | Cc1cc(C)nc(NC(=S)N2CCN(c3ccc4occc4c3)CC2)c1 | inactive
30 | Cc1cc(C)nc(NC(=S)N2CCN(c3ncccc3C#N)CC2)c1 | inactive
31 | Cc1cc(C)nc(NC(=S)N2CCN(c3ccc(N4CCCC4)nn3)CC2)c1 | inactive
32 | Cc1cc(C)nc(NC(=S)N2CCN(c3ncnc4sccc34)CC2)c1 | 15.8 µM (active)
33 | Cc1ccnc(N=C(N)N2CCN(c3cccc(C(F)(F)F)c3)CC2)c1 | 28.1 µM (active)
34 | Cc1cc(C)nc(NC(=S)N2CCN(c3ncccc3Cl)CC2)c1 | inactive
35 | CCN1CCN(C(=S)c2ccc(O)cc2)CC1 | inactive
36 | Cc1cc(C)nc(NC(=S)N2CCN(c3ccc(Cl)c(Cl)c3Cl)CC2)c1 | inactive
37 | FC(F)(F)c1cccc(N2CCN(C(=S)Nc3cc4ccccc4cn3)CC2)c1 | inactive
